Data on 26 compounds can be found in PubChem BioAssay (NCATS).

Where “and” joins values, the source holds several entries; their conditions need not be identical. Identical values can stand only once. Inconclusive results are not listed. Calls of active or inactive are those of the source. Calls follow the shape of the dose curve; as a rule, active = well fitted curve in the direction sought with a large enough effect; inconclusive = small, poorly fitted or top-dose-only effect, or another doubt; inactive = no such curve, though single readings can be large; an effect the other way counts as inactive or inconclusive.

Experiment [1] can be described thus: Primary qHTS for inhibitors of nuclear receptor binding SET domain protein 2 (NSD2) in an RCH-ACV wild type WT cells (2C) (AID 1645877; also: nearly all actives have a fitted effect of over 70% in size; also: potency is read from the fitted curve at half-maximal effect). (In general: qHTS replaces the single test concentration by a dilution series.)
For experiment [2], the target named is Glutathione peroxidase 1 (Homo sapiens) (UniProt P07203). The experiment can be described thus: Primary qHTS Assay for Inhibitors of Recombinant Selenoprotein Glutathione Peroxidase 1 (GPX1) (AID 1845191). Also: nearly all actives have a fitted effect of over 65% in size. In short, it runs like this: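 GR-coupled readout: NADPH consumption tracked by fluorescence, ex 340/em 450 nm, at t=0 and after 15 min at RT. Final mix 10 nM GPX1, 1 mM GSH, 0.5 mM CHP, 0.5 mM NADPH, 100 nM GR, 0.01% BSA, following 30 min enzyme–compound preincubation.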

Experiment [3] can be described thus: Primary qHTS for inhibitors of nuclear receptor binding SET domain protein 2 (NSD2) in an isogenic RCH-ACV NSD2 p.E1099K mutant (9B) (AID 1645876). Also: nearly all actives have a fitted effect of over 70% in size. Also: potency is read from the fitted curve at half-maximal effect.
Experiment [4] deals with Metallo-beta-lactamase type 2 (Klebsiella pneumoniae) (UniProt C7C422). Kind of experiment: qHTS to identify inhibitors of the New Delhi Metallo-beta-lactamase (NDM): assay validation screen against the NCATS LOPAC Collection (AID 1794843).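 Also: nitrocefin turnover by NDM-1 measured as 485 nm absorbance at plateau; % is scaled to controls: 0 for no effect and ±100 for the full control effect.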 Put shortly:
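NDM-1 at 2 nM final in 50 mM HEPES pH 7.0 with 1 uM ZnSO4 and 0.01% Tween20 was preincubated with library compounds in DMSO. Nitrocefin (50 uM stock) was then added, and absorbance at 485 nm was read at the kinetic plateau.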

For experiment [5], the target named is Catechol O-methyltransferase (Homo sapiens) (UniProt P21964). The experiment can be described thus: Confirmatory Screen for Target Class Profiling of Small Molecule Inhibitors of Methyltransferases (AID 1745852). As to activity change, negative = inhibition: % is scaled to controls: 0 for no effect and ±100 for the full control effect. To be noted: MTase-Glo luminescence, SAH detection, recombinant enzyme; measured here: COMT max response; stronger effect = lower value.
Experiment [6] addresses Guanidinoacetate N-methyltransferase (Homo sapiens) (UniProt Q14353). The description is as above. To be noted: MTase-Glo luminescence, SAH detection, recombinant enzyme; activity change, negative = inhibition: at 57.3 µM (top of the series) unless noted.
In experiment [7] the target is Nicotinamide N-methyltransferase (Homo sapiens) (UniProt P40261). The experiment is described as above. Conditions: MTase-Glo luminescence, SAH detection, recombinant enzyme; measured here: NNMT max response; stronger effect = lower value.
The target of experiment [8] is Phenylethanolamine N-methyltransferase (Homo sapiens) (UniProt P11086). The experiment is described as above. To be noted: MTase-Glo luminescence, SAH detection, recombinant enzyme; measured here: PNMT max response; stronger effect = lower value.
The nature of experiment [9]: HepG2 viability counterscreen (readout 2: ATP content) against the NCATS DSHEA and TCM libraries (AID 1794840).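 Also: HepG2 cells exposed to substances for about 24 h; 0% is about no effect.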 In short, it runs like this: (§1)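 After HepG2 cells attach for ~4 h, substances are added and incubated ~24 h at 37C, 5% CO2. GF-AFC fluorescence then CellTiter-Glo luminescence give protease and ATP readouts.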
Background: A counterscreen serves to expose hits that act by an unwanted route or on another target.

Experiment [10] in a line: HepG2 viability counterscreen (readout 1: protease activity) against the NCATS DSHEA and TCM libraries (AID 1794841).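 Also: cells exposed to compounds for about 24 h before the protease read; 0% is about no effect.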 In short, it runs like this: as §1
Experiment [11] deals with Rap guanine nucleotide exchange factor 3 (Homo sapiens) (UniProt O95398). Kind of experiment: Confirmatory qHTS for antagonist of cAMP-regulated guanine nucleotide exchange factor 3 (EPAC1) (AID 1645880).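 Also: plate controls were DMSO only for no effect and full effect of the ATA control for full effect; nearly all actives have a fitted effect of over 55% in size.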 Put shortly: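 Released BODIPY-GDP fluoresces less than Rap1-bound BODIPY-GDP; the signal is followed at 480/540 nm at 5-min intervals over 30 min, after 5 min at room temperature. Reactions contain 100 nM EPAC1, 250 nM RAP1B-BODIPY-GDP and 50 uM GDP; results are normalized to ATA and DMSO.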

Experiment [12] shares this target. Kind of experiment: Confirmatory qHTS for agonist of cAMP-regulated guanine nucleotide exchange factor 3 (EPAC1) (AID 1645881).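 Also: EPAC1 catalysed release of BODIPY-GDP from Rap1B seen as fluorescence loss; 100% = effect of cAMP agonist control; nearly all actives have a fitted effect of over 75% in size.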
The target of experiment [13] is Rap guanine nucleotide exchange factor 4 (Homo sapiens) (UniProt Q8WZA2). The experiment can be described thus: Confirmatory qHTS for agonist of cAMP-regulated guanine nucleotide exchange factor 4 (EPAC2) (AID 1645884).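 Also: nucleotide exchange releases bodipy-GDP from Rap1 and this lowers its fluorescence; % is scaled to controls: 0 for no effect and ±100 for the full control effect; nearly all actives have a fitted effect of over 65% in size.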
Chain of Rap guanine nucleotide exchange factor 4 (Homo sapiens) (Q8WZA2 whole entry, looked up): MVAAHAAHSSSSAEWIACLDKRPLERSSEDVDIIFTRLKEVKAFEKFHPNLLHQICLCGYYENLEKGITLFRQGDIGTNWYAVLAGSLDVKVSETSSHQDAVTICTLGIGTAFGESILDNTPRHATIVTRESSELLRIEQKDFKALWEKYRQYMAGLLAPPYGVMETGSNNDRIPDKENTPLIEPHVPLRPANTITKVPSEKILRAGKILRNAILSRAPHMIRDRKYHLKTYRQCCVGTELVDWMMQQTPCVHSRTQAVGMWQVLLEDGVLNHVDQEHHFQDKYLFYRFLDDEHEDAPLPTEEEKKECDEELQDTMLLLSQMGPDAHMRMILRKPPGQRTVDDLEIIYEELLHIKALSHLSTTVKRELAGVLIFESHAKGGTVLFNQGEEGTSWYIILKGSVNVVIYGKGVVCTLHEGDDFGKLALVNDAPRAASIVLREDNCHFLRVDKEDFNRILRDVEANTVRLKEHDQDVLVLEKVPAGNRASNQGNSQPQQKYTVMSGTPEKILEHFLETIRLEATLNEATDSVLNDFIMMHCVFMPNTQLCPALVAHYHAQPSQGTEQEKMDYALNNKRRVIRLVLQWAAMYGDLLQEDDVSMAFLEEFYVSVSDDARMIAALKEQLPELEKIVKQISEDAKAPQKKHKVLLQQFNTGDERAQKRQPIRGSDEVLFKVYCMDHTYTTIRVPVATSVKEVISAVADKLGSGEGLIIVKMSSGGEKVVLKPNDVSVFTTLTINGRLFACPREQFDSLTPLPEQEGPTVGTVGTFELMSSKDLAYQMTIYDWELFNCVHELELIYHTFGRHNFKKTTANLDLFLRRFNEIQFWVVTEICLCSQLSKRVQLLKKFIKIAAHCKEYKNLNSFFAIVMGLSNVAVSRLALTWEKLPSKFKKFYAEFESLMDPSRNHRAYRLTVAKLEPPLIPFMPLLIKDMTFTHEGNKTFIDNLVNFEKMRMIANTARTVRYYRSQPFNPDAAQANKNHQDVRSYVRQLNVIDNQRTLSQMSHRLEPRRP

Chain of Glutathione peroxidase 1 (Homo sapiens) (P07203 whole entry, looked up): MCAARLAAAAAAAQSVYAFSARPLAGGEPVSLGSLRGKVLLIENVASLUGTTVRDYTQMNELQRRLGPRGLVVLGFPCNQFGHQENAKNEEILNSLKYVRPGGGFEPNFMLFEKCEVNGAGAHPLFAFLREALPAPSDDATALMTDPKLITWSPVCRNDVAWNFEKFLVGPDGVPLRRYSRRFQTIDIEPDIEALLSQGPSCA
Chain of Rap guanine nucleotide exchange factor 3 (Homo sapiens) (O95398 whole entry, looked up): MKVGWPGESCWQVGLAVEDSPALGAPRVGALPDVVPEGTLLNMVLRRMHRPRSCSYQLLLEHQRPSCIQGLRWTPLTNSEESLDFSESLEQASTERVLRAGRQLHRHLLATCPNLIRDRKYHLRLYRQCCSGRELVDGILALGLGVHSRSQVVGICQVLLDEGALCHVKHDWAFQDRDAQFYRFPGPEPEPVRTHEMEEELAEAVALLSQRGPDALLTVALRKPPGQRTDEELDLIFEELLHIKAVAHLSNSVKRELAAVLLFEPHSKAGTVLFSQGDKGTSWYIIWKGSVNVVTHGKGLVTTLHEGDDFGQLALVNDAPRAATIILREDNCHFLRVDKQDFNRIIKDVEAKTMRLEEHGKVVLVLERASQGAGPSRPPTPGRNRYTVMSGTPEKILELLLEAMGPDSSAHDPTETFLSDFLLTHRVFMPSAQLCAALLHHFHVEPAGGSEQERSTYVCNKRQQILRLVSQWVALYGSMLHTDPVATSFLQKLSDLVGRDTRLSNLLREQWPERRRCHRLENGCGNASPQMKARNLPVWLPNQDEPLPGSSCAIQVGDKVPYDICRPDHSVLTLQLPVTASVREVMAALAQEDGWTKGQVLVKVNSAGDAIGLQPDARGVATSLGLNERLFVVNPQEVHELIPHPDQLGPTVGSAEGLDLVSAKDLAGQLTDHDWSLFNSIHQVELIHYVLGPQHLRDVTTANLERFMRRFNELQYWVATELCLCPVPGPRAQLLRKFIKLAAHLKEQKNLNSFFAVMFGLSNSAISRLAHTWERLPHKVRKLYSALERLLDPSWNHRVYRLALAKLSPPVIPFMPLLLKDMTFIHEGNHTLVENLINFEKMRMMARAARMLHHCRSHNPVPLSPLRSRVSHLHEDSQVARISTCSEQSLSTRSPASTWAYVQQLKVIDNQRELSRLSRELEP
Chain of Metallo-beta-lactamase type 2 (Klebsiella pneumoniae) (C7C422 whole entry, looked up): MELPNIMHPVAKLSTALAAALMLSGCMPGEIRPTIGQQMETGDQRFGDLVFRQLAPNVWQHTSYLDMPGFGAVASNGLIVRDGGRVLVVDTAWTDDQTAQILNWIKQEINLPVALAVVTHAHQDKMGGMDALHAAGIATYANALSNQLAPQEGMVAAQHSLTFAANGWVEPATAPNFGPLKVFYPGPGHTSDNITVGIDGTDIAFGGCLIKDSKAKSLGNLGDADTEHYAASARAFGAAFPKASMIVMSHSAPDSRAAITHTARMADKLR
Chain of Phenylethanolamine N-methyltransferase (Homo sapiens) (P11086 whole entry, looked up): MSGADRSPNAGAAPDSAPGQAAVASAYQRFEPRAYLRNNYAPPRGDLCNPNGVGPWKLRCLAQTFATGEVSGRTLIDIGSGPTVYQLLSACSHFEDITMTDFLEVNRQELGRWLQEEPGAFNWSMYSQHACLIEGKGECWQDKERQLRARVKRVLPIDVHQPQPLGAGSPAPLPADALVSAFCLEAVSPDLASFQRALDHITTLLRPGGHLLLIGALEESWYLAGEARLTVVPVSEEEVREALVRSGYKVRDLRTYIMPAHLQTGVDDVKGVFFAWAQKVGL
Chain of Catechol O-methyltransferase (Homo sapiens) (P21964 whole entry, looked up): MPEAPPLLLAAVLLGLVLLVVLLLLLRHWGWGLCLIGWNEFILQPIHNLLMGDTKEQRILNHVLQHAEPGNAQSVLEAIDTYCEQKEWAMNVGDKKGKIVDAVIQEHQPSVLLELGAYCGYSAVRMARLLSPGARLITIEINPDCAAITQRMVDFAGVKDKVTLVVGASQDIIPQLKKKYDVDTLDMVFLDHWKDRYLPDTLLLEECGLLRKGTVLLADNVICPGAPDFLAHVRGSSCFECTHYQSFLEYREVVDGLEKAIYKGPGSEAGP
Chain of Nicotinamide N-methyltransferase (Homo sapiens) (P40261 whole entry, looked up): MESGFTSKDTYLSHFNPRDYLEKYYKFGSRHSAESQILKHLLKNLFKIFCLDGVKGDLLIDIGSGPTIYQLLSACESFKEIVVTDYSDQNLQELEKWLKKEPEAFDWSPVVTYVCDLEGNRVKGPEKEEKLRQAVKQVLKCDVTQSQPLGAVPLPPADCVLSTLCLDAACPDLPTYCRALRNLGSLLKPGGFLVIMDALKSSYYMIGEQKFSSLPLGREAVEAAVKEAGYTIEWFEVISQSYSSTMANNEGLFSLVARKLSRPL

With `CCNc1cc(NC2CCC(O)CC2)nc(Nc2ccc3c(ccn3Cc3ccccc3)c2)n1` (stereo unspecified), the Potency in experiment [1] was 3.32 µM (active). Also, the Potency entry in experiment [2] was “inactive”.

Take `CN1C[C@H]2c3ccccc3Oc3ccc(Cl)cc3[C@@H]2C1`: the Potency entry in experiment [2] is “inactive”.

Turning to `CC(C)C(=O)Oc1ccc(CO)cc1[C@H](CCN(C(C)C)C(C)C)c1ccccc1`, the Potency entry in experiment [3], in [1] and in experiment [2] was “inactive” each time.

Consider `CC(C)C[C@H](CC(=O)O)C(=O)N[C@@H](Cc1c[nH]c2ccccc12)C(=O)N[C@@H](C)c1ccccc1`, for which the Potency entry in experiment [2] is “inactive”.

For `COc1cc(NC(=O)c2ccc(-c3ccc(Cl)cc3)o2)cc(OC)c1`, the Potency entry in experiment [3] and in [2] was “inactive” throughout.

Consider `O=c1cc(CN2CCOCC2)occ1OCCCCCSc1ccnc2cc(C(F)(F)F)ccc12`, for which the Potency in experiment [3] was 18.6 µM (active) and 9.16 µM (active); in experiment [1], 16.6 µM (active) and 18.3 µM (active). In addition, in [2], the Potency entry is “inactive”.

With `CC(=O)O[C@]1(C(C)=O)CC[C@H]2[C@@H]3C=C(Cl)C4=CC(=O)[C@@H]5C[C@@H]5[C@]4(C)[C@H]3CC[C@@]21C`, the Potency entry in [1] and in experiment [4] was “inactive” throughout.

Turning to `O=C(NOCC(O)CO)c1cc(Br)c(F)c(F)c1Nc1ccc(I)cc1F` (stereo unspecified), in experiment [1], the Potency was 20.9 µM (active).

On to `O=C1C[C@@H](c2ccc(O)cc2)Oc2cc(O)cc(O)c21`, for which the Potency result in experiment [3] and in experiment [2] was “inactive” in each case.

`CC(=O)OC1C(C)OC(Oc2c(-c3ccc(O)cc3)oc3cc(O)cc(O)c3c2=O)C(O)C1OC(C)=O` (stereo unspecified): the Potency entry in experiment [2] is “inactive”.

Consider `CCc1ccc(C=C2SC(=S)NC2=O)cc1`, for which the activity in experiment [5] was -2.96%; in [7] it was -15.7%; in experiment [8], -1.21%. Besides, in experiment [6], the activity change, negative = inhibition is -3.11%.

On to `N#CC1(c2ccc(NC(=O)c3cccnc3NCc3ccncc3)cc2)CCCC1`, for which the Potency result in [2] is “inactive”.

Take `Nc1ncnc2c1nc(Cl)n2[C@@H]1O[C@H](CO)[C@@H](O)[C@@H]1O`: the Potency was 18.6 µM (active) in experiment [3] and 20.9 µM (active) in experiment [1]. Besides, in experiment [2], the Potency entry is “inactive”.

With `CC(C)(C(=O)NCC(F)(F)C(F)(F)F)C(=O)N[C@@H]1C(=O)Nc2ccccc2-c2ccccc21`, the Potency result in experiment [1] and in experiment [2] was “inactive” each time.

Consider `O=c1cc(-c2ccccc2)oc2cc(O)c(O)c(O)c12`, for which, in experiment [1], the Potency was 23.5 µM (active). The Potency entry in [2] was “inactive”.

Consider `O=C(NCc1ccncc1)C12C[C@H]3C[C@@H](C1)CC(c1ccc(Cl)cc1)(C3)C2`, for which, in [2], the Potency result is “inactive”.

Regarding `COc1ccc(-c2coc3cc(O)ccc3c2=O)cc1`, the outcome in [9] and in [10] was “inactive” in each case.

On to `CN(C[C@@H]1COCCO1)S(=O)(=O)Nc1ccc2ccc3ncc(-c4cnn(C)c4)cc3c(=O)c2c1`, for which the Potency in experiment [3] was 5.15 µM (active); in [1], 6.49 µM (active). Besides, the Potency entry in [2] is “inactive”.

In the case of `C[C@]12CCC3c4ccc(O)cc4CCC3C1CCC2=O` (stereo partly specified), the Potency entry in experiment [2] was “inactive”.

In the case of `Cc1ccc(C(C)(O)c2nc3ccccc3s2)c(C)c1` (stereo unspecified), in [2], the Potency entry is “inactive”.

For the compound `CS(=O)(=O)N(Cc1ccco1)CC(O)Cn1c2ccccc2c2ccccc21` (stereo unspecified), the Potency entry in experiment [2] is “inactive”.

With `CN(C)c1cc(NC(=O)CNC(C)(C)C)c(O)c2c1C[C@@H]1C[C@H]3[C@H](N(C)C)C(=O)C(C(N)=O)=C(O)[C@@]3(O)C(=O)C1=C2O`, the Potency entry in experiment [2] is “inactive”.

For the compound `O=C(N[C@@H](c1ccccc1)[C@@H]1CCCCN1)c1cccc(C(F)(F)F)c1Cl`, the Potency in experiment [3] was 18.6 µM (active); in experiment [1] it was 16.6 µM (active). The Potency entry in experiment [2] is “inactive”.

For the compound `c1ccc2c(Cc3c[nH]c4ccccc34)c[nH]c2c1`, the outcome in experiment [11], in experiment [12] and in [13] was “inactive” throughout. For the same compound, the Potency entry in experiment [2] was “inactive”.

Turning to `N#C[C@H]1C[C@H]2C[C@@H]2N1C(=O)[C@@H](N)C12CC3CC(CC(O)(C3)C1)C2`, the Potency entry in [1] and in experiment [2] was “inactive” in each case.

As to `Cc1c(NC(=O)c2ccc(C(C)(C)C)cc2)cccc1-c1cn(C)c(=O)c(Nc2ccc(C(=O)N3CCOCC3)cc2)n1`, the Potency entry in experiment [3] and in [2] was “inactive” in each case.
